Test results: PubChem BioAssay AID1159580 (chemical genetic matrix, 2015)
The campaign covered roughly 5,500 compounds. About 2,000 (36%) were called active. Not shown: some 18% with an inconclusive outcome. Rule as the data show it: active = normalized growth mostly below about 0.91 (no sharp cut-off); inconclusive = no clear call, values can overlap the other calls; inactive = mostly above about 0.92. The list shows a part of the results.

Experiment: chemical genetic growth profiling, strain panel (AID 1159580);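 also: tested at 20 µM; growth read once vehicle control cultures reached saturation at 30 °C; 1 = growth at the plate median or of vehicle wells; lower values mean less growth of the strain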
Settings: growth OD

Measured: normalized growth

CC1O[C@@H](Oc2c(-c3ccc(O)c(O)c3)oc3cc(O)cc(O)c3c2=O)[C@H](O)[C@H](O)[C@H]1O (some centres not stated)
inactive: S. cerevisiae deletion strains, locus YJR075W, strain HOC1, hits give low values 0.996 | S. cerevisiae deletion strains, locus YKL009W, strain mrt4, hits give low values 1.11 | S. cerevisiae deletion strains, locus YKL068W, hits give low values 0.972 | S. cerevisiae deletion strains, locus YKL085W, strain MDH1 (second series), hits give low values 1.03 | S. cerevisiae deletion strains, locus YKL085W, strain MDH1, hits give low values 1.03 | S. cerevisiae deletion strains, locus YKL160W, strain elf1, hits give low values 0.994 | S. cerevisiae deletion strains, locus YKL190W, strain CNB1, hits give low values 0.998 | S. cerevisiae deletion strains, locus YKR001C, strain vps1, hits give low values 0.989 | S. cerevisiae deletion strains, locus YKR026C, strain gcn3, hits give low values 0.983 | S. cerevisiae deletion strains, locus YKR091W, strain srl3, hits give low values 0.993 | S. cerevisiae deletion strains, locus YLL001W, strain dnm1, hits give low values 0.986 | S. cerevisiae deletion strains, locus YLL026W, hits give low values 0.996 | S. cerevisiae deletion strains, locus YLL041C, strain sdh2, hits give low values 0.997 | S. cerevisiae deletion strains, locus YLR027C, strain aat2, hits give low values 0.98 | S. cerevisiae deletion strains, locus YLR039C, strain RIC1, hits give low values 0.974 | S. cerevisiae deletion strains, locus YLR058C, strain SHM2, hits give low values 0.999 | S. cerevisiae deletion strains, locus YLR102C, strain apc9, hits give low values 0.984 | S. cerevisiae deletion strains, locus YLR113W, strain HOG1, hits give low values 0.958 | S. cerevisiae deletion strains, locus YLR221C, strain rsa3, hits give low values 0.989 | S. cerevisiae deletion strains, locus YLR258W, strain gsy2, hits give low values 1 | S. cerevisiae deletion strains, locus YLR262C, strain YPT6 (second series), hits give low values 1.01 | S. cerevisiae deletion strains, locus YLR262C, strain YPT6, hits give low values 0.992 | S. cerevisiae deletion strains, locus YLR268W, strain sec22, hits give low values 0.948 | S. cerevisiae deletion strains, locus YLR320W, strain mms22, hits give low values 0.991 | S. cerevisiae deletion strains, locus YLR330W, strain CHS5, hits give low values 0.99 | S. cerevisiae deletion strains, locus YLR342W, strain FKS1 (second series), hits give low values 1.04 | S. cerevisiae deletion strains, locus YLR342W, strain FKS1, hits give low values 0.984 | S. cerevisiae deletion strains, locus YLR357W, strain rsc2, hits give low values 0.969 | S. cerevisiae deletion strains, locus YLR370C, strain arc18, hits give low values 0.989 | S. cerevisiae deletion strains, locus YLR371W, strain rom2, hits give low values 0.992 | S. cerevisiae deletion strains, locus YLR384C, strain iki3, hits give low values 0.994 | S. cerevisiae deletion strains, locus YLR418C, strain cdc73, hits give low values 0.993 | S. cerevisiae deletion strains, locus YML016C, strain PPZ1, hits give low values 1 | S. cerevisiae deletion strains, locus YML032C, strain rad52, hits give low values 0.99 | S. cerevisiae deletion strains, locus YML120C, strain ndi1, hits give low values 1 | S. cerevisiae deletion strains, locus YML124C, strain tub3, hits give low values 0.985 | S. cerevisiae deletion strains, locus YMR058W, strain fet3, hits give low values 0.99 | S. cerevisiae deletion strains, locus YMR078C, strain ctf18, hits give low values 0.988 | S. cerevisiae deletion strains, locus YMR125W, strain sto1, hits give low values 0.981 | S. cerevisiae deletion strains, locus YMR129W, hits give low values 0.982 | S. cerevisiae deletion strains, locus YMR205C, strain PFK2, hits give low values 0.986 | S. cerevisiae deletion strains, locus YMR223W, strain ubp8, hits give low values 1.03 | S. cerevisiae deletion strains, locus YMR231W, strain pep5, hits give low values 0.974 | S. cerevisiae deletion strains, locus YMR263W, strain SAP30, hits give low values 0.992 | S. cerevisiae deletion strains, locus YMR307W, strain GAS1, hits give low values 1.1 | S. cerevisiae deletion strains, locus YNL067W, strain RPL9B, hits give low values 0.975 | S. cerevisiae deletion strains, locus YNL071W, strain lat1, hits give low values 0.992 | S. cerevisiae deletion strains, locus YNL128W, strain TEP1, hits give low values 0.986 | S. cerevisiae deletion strains, locus YNL153C, strain GIM3, hits give low values 0.991 | S. cerevisiae deletion strains, locus YNL183C, strain NPR1, hits give low values 0.919 | S. cerevisiae deletion strains, locus YNL209W, strain ssb2, hits give low values 0.984 | S. cerevisiae deletion strains, locus YNL233W, strain BNI4, hits give low values 0.985 | S. cerevisiae deletion strains, locus YNL248C, strain rpa49, hits give low values 0.989 | S. cerevisiae deletion strains, locus YNL250W, strain rad50, hits give low values 0.983 | S. cerevisiae deletion strains, locus YNL271C, strain bni1, hits give low values 0.984 | S. cerevisiae deletion strains, locus YNL298W, strain CLA4, hits give low values 0.991 | S. cerevisiae deletion strains, locus YNL307C, strain MCK1, hits give low values 0.997 | S. cerevisiae deletion strains, locus YNL322C, strain KRE1 (second series), hits give low values 0.988 | S. cerevisiae deletion strains, locus YNL322C, strain KRE1, hits give low values 0.984 | S. cerevisiae deletion strains, locus YNR049C, strain mso1, hits give low values 0.986 | S. cerevisiae deletion strains, locus YNR052C, strain pop2, hits give low values 0.98 | S. cerevisiae deletion strains, locus YOL006C, strain TOP1, hits give low values 0.955 | S. cerevisiae deletion strains, locus YOL012C, strain htz1 0.762 | S. cerevisiae deletion strains, locus YOL147C, strain pex11, hits give low values 0.997 | S. cerevisiae deletion strains, locus YOR001W, strain rrp6, hits give low values 0.992 | S. cerevisiae deletion strains, locus YOR061W, strain CKA2, hits give low values 1 | S. cerevisiae deletion strains, locus YOR069W, strain VPS5, hits give low values 1 | S. cerevisiae deletion strains, locus YOR070C, strain gyp1, hits give low values 0.986 | S. cerevisiae deletion strains, locus YOR080W, strain dia2, hits give low values 0.988 | S. cerevisiae deletion strains, locus YOR083W, strain WHI5, hits give low values 0.995 | S. cerevisiae deletion strains, locus YOR106W, strain vam3, hits give low values 1.02 | S. cerevisiae deletion strains, locus YOR136W, strain idh2, hits give low values 0.986 | S. cerevisiae deletion strains, locus YOR144C, strain elg1, hits give low values 0.982 | S. cerevisiae deletion strains, locus YOR184W, strain ser1, hits give low values 1.01 | S. cerevisiae deletion strains, locus YOR231W, strain MKK1, hits give low values 0.942 | S. cerevisiae deletion strains, locus YOR265W, strain rbl2, hits give low values 0.992 | S. cerevisiae deletion strains, locus YOR270C, strain vph1, hits give low values 1.03 | S. cerevisiae deletion strains, locus YOR290C, strain snf2, hits give low values 0.995 | S. cerevisiae deletion strains, locus YOR316C, strain cot1, hits give low values 0.983 | S. cerevisiae deletion strains, locus YPL051W, strain arl3, hits give low values 0.983 | S. cerevisiae deletion strains, locus YPL055C, strain LGE1, hits give low values 0.974 | S. cerevisiae deletion strains, locus YPL078C, strain atp4, hits give low values 0.997 | S. cerevisiae deletion strains, locus YPL106C, strain sse1, hits give low values 0.971 | S. cerevisiae deletion strains, locus YPL240C, strain hsp82, hits give low values 1 | S. cerevisiae deletion strains, locus YPL241C, strain CIN2, hits give low values 1 | S. cerevisiae deletion strains, locus YPL256C, strain CLN2, hits give low values 0.927 | S. cerevisiae deletion strains, locus YPR119W, strain clb2, hits give low values 0.996 | S. cerevisiae deletion strains, locus YPR141C, strain kar3, hits give low values 0.975 | S. cerevisiae deletion strains, locus YPR163C, strain tif3, hits give low values 0.986 | S. cerevisiae deletion strains, locus YPR167C, strain met16, hits give low values 0.982 | S. cerevisiae deletion strains, strain wtn01, hits give low values 0.982 | S. cerevisiae strains, strain wild type, hits give low values 0.997
